Results published in PubChem BioAssay (NCI).
This is part of a sample that, as a whole, favours compounds with a hit. Of some 79,000 tested, about 15% had one in any assay. The source made the active and inactive calls. Rule as the data show it: active = growth inhibition above about 70%; inactive = the rest.

Assays:
[1] = NCI Yeast Anticancer Drug Screen. Data for the rad52 strain (AID 147);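 also: 0% = growth of vehicle-treated control cultures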; conditions: S. cerevisiae rad52 mutant growth inhibition, hits give high values
Outline: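 The repair-mutant yeast strain was incubated with compounds, then growth was read and inhibition derived relative to vehicle.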

[2] = NCI Yeast Anticancer Drug Screen. Data for the wt1 strain (AID 149);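 also: 0% = growth of vehicle-treated wt1 cultures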; conditions: S. cerevisiae wt1 strain (SPY 50644) growth inhibition, hits give high values
Outline: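 Each compound is tested on wt1 yeast and the loss of growth versus vehicle gives the inhibition value.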

[3] = NCI Yeast Anticancer Drug Screen. Data for the rad50EPP+ strain (AID 151);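 also: 0% = growth of vehicle-treated control cultures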; conditions: S. cerevisiae rad50 mutant strain, hits give high values
Outline: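 Vehicle-normalised growth inhibition; rad50EPP+ yeast strain, altered in DNA damage repair, compound-treated.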

[4] = NCI Yeast Anticancer Drug Screen. Data for the mgt1 strain (AID 153); conditions: S. cerevisiae mgt1 mutant growth inhibition, hits give high values
Outline: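 Vehicle-normalized growth inhibition is determined in mgt1 yeast, a strain selected for a defined alteration in DNA repair or cell cycle control.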

[5] = NCI Yeast Anticancer Drug Screen. Data for the rad50 strain (AID 155);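 also: 0% = growth of vehicle-only cultures of the same strain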; conditions: S. cerevisiae rad50 strain growth inhibition, hits give high values
Outline: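 Vehicle-treated cultures provide the reference for the growth inhibition reported for compound-exposed, repair-deficient yeast.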

[6] = NCI Yeast Anticancer Drug Screen. Data for the mec2-1 strain (AID 157); conditions: S. cerevisiae mec2-1 strain, hits give high values
Outline: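 Mutant yeast (mec2-1) grown with compound; growth inhibition relative to vehicle control reported.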

[7] = NCI Yeast Anticancer Drug Screen. Data for the rad14 strain (AID 159);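 also: 0% = growth of vehicle-treated control cultures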; conditions: S. cerevisiae rad14 strain growth inhibition, hits give high values
Outline: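 Inhibition of growth is reported for a repair-deficient yeast mutant following compound treatment, calculated relative to cultures that received vehicle.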

[8] = NCI Yeast Anticancer Drug Screen. Data for the sgs1 mgt1 strain (AID 161);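 also: 0% = growth of cultures given vehicle only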; conditions: S. cerevisiae sgs1 mgt1 strain, hits give high values
Outline: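 Yeast cells carrying a defined DNA-repair defect were exposed to test compounds. Growth inhibition was measured relative to vehicle-treated controls.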

[9] = NCI Yeast Anticancer Drug Screen. Data for the CLN2oe strain (AID 163);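 also: 0% = growth of vehicle-only control cultures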; conditions: S. cerevisiae CLN2oe strain, hits give high values
Outline: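 Compounds are applied to yeast harbouring a defined cell-cycle control change; reduced growth compared with vehicle-treated controls gives the value.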

[10] = NCI Yeast Anticancer Drug Screen. Data for the cln2 rad14 strain (AID 165);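 also: 0% = growth equal to vehicle treated cultures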; conditions: S. cerevisiae cln2 rad14 strain, hits give high values
Outline: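 Readout is yeast growth inhibition versus vehicle-treated controls, using a strain with cln2 and rad14 alterations exposed to compound.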

[11] = NCI Yeast Anticancer Drug Screen. Data for the bub3 strain (AID 167); conditions: S. cerevisiae bub3 mutant strain, hits give high values
Outline: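 Mutant yeast screening strain plus compound; vehicle-treated cultures serve as the 0% inhibition reference.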

[12] = NCI Yeast Anticancer Drug Screen. Data for the wt2 strain (AID 169); conditions: S. cerevisiae wt2 strain growth inhibition, hits give high values
Outline: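 Against vehicle-treated controls, the growth of yeast exposed to each compound was compared, and the inhibition was recorded.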

[13] = NCI Yeast Anticancer Drug Screen. Data for the mlh1 strain (AID 171);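 also: 0% = growth of vehicle-treated control cultures of the same strain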; conditions: S. cerevisiae mlh1 strain growth inhibition, hits give high values
Outline: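 Measured: yeast growth. Reference: vehicle-treated controls. Organism: strain with a defined alteration affecting DNA damage repair or cell cycle control, treated with compound.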

[14] = NCI Yeast Anticancer Drug Screen. Data for the sgs1 strain (AID 173);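 also: 0% = growth of vehicle-only control cultures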; conditions: S. cerevisiae sgs1 mutant, hits give high values
Outline: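 Each compound was added to cultures of the altered yeast strain. Growth was recorded, and inhibition was derived by comparison with vehicle controls.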

[15] = NCI Yeast Anticancer Drug Screen. Data for the mlh1 rad18 strain (AID 175); conditions: S. cerevisiae mlh1 rad18 strain growth inhibition, hits give high values
Outline: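 Genetically defined yeast (DNA repair-deficient) exposed to compounds; growth inhibition determined relative to vehicle.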

[16] = NCI Yeast Anticancer Drug Screen. Data for the rad18 strain (AID 177); conditions: S. cerevisiae rad18 mutant growth inhibition, hits give high values
Outline: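 Vehicle-treated cultures served as the baseline for scoring compound-induced growth inhibition in DNA-repair-mutant yeast.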

[17] = at 5.0 µM (retest, dose inferred, filed as 0.5)
[18] = at 50.0 µM (retest, dose inferred, filed as 5.0)

Measured: growth inhibition

CC1(Cl)CC(O)C2(CC1Br)C1(C)OC1C1OC1(Br)C2(C)C (stereo unspecified)
active: [1]; at 100.0 µM 98% | [2]; at 100.0 µM 98% | [3]; at 100.0 µM 73% | [4]; at 33.0 µM 74% | [4]; at 100.0 µM 98% | [5]; at 33.0 µM 73% | [5]; [18] 79% | [5]; at 100.0 µM 97% | [6]; at 100.0 µM 98% | [7]; at 100.0 µM 97% | [8]; [18] 86% | [9]; at 100.0 µM 98% | [11]; [18] 89% | [11]; at 50.0 µM 73.5% | [11]; at 100.0 µM 98% | [12]; at 100.0 µM 98% | [13]; at 100.0 µM 97% | [14]; at 33.0 µM 78% | [14]; at 100.0 µM 98% | [15]; [18] 80% | [16]; at 33.0 µM 76% | [16]; at 100.0 µM 98%
inactive: [1]; at 1.2 µM 14% | [1]; at 3.7 µM 19% | [1]; at 11.0 µM 31% | [1]; at 33.0 µM 66% | [2]; at 1.2 µM 1% | [2]; at 3.7 µM -20% | [2]; at 11.0 µM -2% | [2]; at 33.0 µM 60% | [3]; at 1.2 µM -9% | [3]; at 3.7 µM -12% | [3]; at 11.0 µM -21% | [3]; at 33.0 µM 2% | [4]; at 1.2 µM -18% | [4]; at 3.7 µM -14% | [4]; at 11.0 µM -1% | [5]; at 1.2 µM -8% | [5]; at 3.7 µM -12% | [5]; [17] 12% | [5]; at 11.0 µM 1% | [5]; at 50.0 µM 62.6% | [6]; at 1.2 µM -29% | [6]; at 3.7 µM -21% | [6]; [17] 0% | [6]; at 11.0 µM -23% | [6]; at 33.0 µM 39% | [6]; [18] 53% | [6]; at 50.0 µM 59.2% | [7]; at 1.2 µM -18% | [7]; at 3.7 µM -14% | [7]; at 11.0 µM -23% | [7]; at 33.0 µM 61% | [8]; [17] 2% | [8]; at 50.0 µM 67.8% | [9]; at 1.2 µM 2% | [9]; at 3.7 µM 3% | [9]; at 11.0 µM 5% | [9]; at 33.0 µM 31% | [10]; [17] 33% | [10]; [18] 58% | [10]; at 50.0 µM 42.5% | [11]; at 1.2 µM -15% | [11]; at 3.7 µM 1% | [11]; [17] 29% | [11]; at 11.0 µM 1% | [11]; at 33.0 µM 35% | [12]; at 1.2 µM -10% | [12]; at 3.7 µM -5% | [12]; at 11.0 µM -1% | [12]; at 33.0 µM 62% | [13]; at 1.2 µM -19% | [13]; at 3.7 µM -22% | [13]; at 11.0 µM -18% | [13]; at 33.0 µM 66% | [14]; at 1.2 µM -25% | [14]; at 3.7 µM -33% | [14]; at 11.0 µM -17% | [15]; [17] -13% | [15]; at 50.0 µM 62.6% | [16]; at 1.2 µM -15% | [16]; at 3.7 µM -7% | [16]; at 11.0 µM 25%

CC(=O)Nc1ccc2c(c1)C(=Nc1ccc(C(=O)O)cc1)c1ccccc1-2
active: [1]; at 100.0 µM 96% | [3]; at 100.0 µM 92% | [4]; at 100.0 µM 91% | [5]; at 50.0 µM 91% | [5]; at 100.0 µM 95% | [6]; at 100.0 µM 78% | [7]; at 100.0 µM 97% | [8]; at 50.0 µM 74% | [11]; at 50.0 µM 91.6% | [12]; at 100.0 µM 93% | [13]; at 100.0 µM 90% | [14]; at 100.0 µM 95% | [15]; [18] 73% | [15]; at 50.0 µM 91.1% | [16]; at 33.0 µM 85% | [16]; at 100.0 µM 96%
inactive: [1]; at 1.2 µM -4% | [1]; at 3.7 µM -2% | [1]; at 11.0 µM 4% | [1]; at 33.0 µM 47% | [2]; at 1.2 µM 1% | [2]; at 3.7 µM 6% | [2]; at 11.0 µM 5% | [2]; at 33.0 µM 13% | [2]; at 100.0 µM 51% | [3]; at 1.2 µM 0% | [3]; at 3.7 µM 7% | [3]; at 11.0 µM 28% | [3]; at 33.0 µM 67% | [4]; at 1.2 µM -2% | [4]; at 3.7 µM -5% | [4]; at 11.0 µM -5% | [4]; at 33.0 µM 3% | [5]; at 1.2 µM -1% | [5]; at 3.7 µM 0% | [5]; [17] 6% | [5]; at 11.0 µM 9% | [5]; at 33.0 µM 47% | [5]; [18] 52% | [6]; at 1.2 µM 1% | [6]; at 3.7 µM 4% | [6]; [17] -3% | [6]; at 11.0 µM 9% | [6]; at 33.0 µM 22% | [6]; [18] 57% | [6]; at 50.0 µM 65.8% | [7]; at 1.2 µM -2% | [7]; at 3.7 µM 1% | [7]; at 11.0 µM 5% | [7]; at 33.0 µM 30% | [8]; [17] -15% | [8]; [18] 6% | [9]; at 1.2 µM 1% | [9]; at 3.7 µM -11% | [9]; at 11.0 µM 3% | [9]; at 33.0 µM 14% | [9]; at 100.0 µM 47% | [10]; [17] -8% | [10]; [18] 8% | [10]; at 50.0 µM 43.9% | [11]; at 1.2 µM -2% | [11]; at 3.7 µM -5% | [11]; [17] -7% | [11]; at 11.0 µM 0% | [11]; at 33.0 µM 11% | [11]; [18] 23% | [11]; at 100.0 µM 50% | [12]; at 1.2 µM -2% | [12]; at 3.7 µM -2% | [12]; at 11.0 µM -2% | [12]; at 33.0 µM 9% | [13]; at 1.2 µM -3% | [13]; at 3.7 µM 1% | [13]; at 11.0 µM 2% | [13]; at 33.0 µM 15% | [14]; at 1.2 µM -1% | [14]; at 3.7 µM 2% | [14]; at 11.0 µM 9% | [14]; at 33.0 µM 25% | [15]; [17] -7% | [16]; at 1.2 µM 5% | [16]; at 3.7 µM 15% | [16]; at 11.0 µM 47%
